The values below come from PubChem BioAssay (NCI).

This is part of a sample that, as a whole, favours compounds with a hit. Of some 83,000 tested, about 20% had one in any assay.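 Results are percent growth after 48 hours of single-concentration exposure. 100 means growth as in untreated cells, lower positive values show inhibition; negative values down to -100 show cell death.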 A number with no mark means an inactive call. The source made the active and inactive calls. The calls were made as follows: active = growth percent below 10; inactive = the rest.

The test system of the assay is PC-3 prostate. The experiment in a line: NCI-60 one-dose screen, 48 h (100 = growth as untreated, 0 = no growth, -100 = all killed). Conditions: 10 µM.
For `CCCCCCCNc1nc(C=O)ncc1-c1ccc(C(F)(F)F)cc1`, the growth was 79.8%. Under `C#Cc1ccc(-n2c(/C=C/c3ccc4ccccc4n3)nc3ncccc3c2=O)cc1` stands -28.6% (active); under `O=C1c2ccc3c4c(ccc(c24)C(=O)N1CCNCc1ccccc1)C(=O)N(CCNCc1ccccc1)C3=O`, 28.3%; under `CCN(CC)Cc1cc(Nc2ccnc3cc(Cl)ccc23)ccc1OC`, 66.7%. Turning to `Nc1ccc2c(c1)C1(CCC2)NC(=O)NC1=O` (centres undefined), the growth was 92%.

Turning to `O=C(Nc1cccc(Cl)c1)Nc1nccs1`, the growth is 94.5%. Under `N=C(N)c1ccc(-c2ccc(-c3cccs3)s2)s1` stands 5.1% (active); under `O=C1NC(=O)N(Cc2ccccc2)CC1Br` (centres undefined), 73.1%.

As for `COc1cc(C(=O)N2CCN(c3ccccc3OC)CC2)c(N)cc1OCCCN1CCN(c2ccccc2OC)CC1`, the growth was 69%.

Take `CN(C)CCN=c1nc2c(c(N)n1-c1ccccc1)c(=S)n(-c1ccccc1)c(=S)n2-c1ccccc1`: the growth was 31%. Under `CCOC(=O)c1ccc(NC(=O)Nc2ncc(Cl)cc2Cl)cc1` stands 77%; under `CN(C)N=Nc1nn(C(=O)Nc2ccc(Cc3ccccc3)cc2)c2ccccc12`, 29.5%. Under `CC(=O)N(C)c1ccc(Nc2ccc(Nc3ccc(N(C)C(C)=O)cc3)c3c2C(=O)c2ccccc2C3=O)cc1` stands 38.3%; under `CCOC(=O)C1(CC(C)C)CCOC1=O` (centres undefined), 93.3%. `COc1ccc2c(c1)nc(N)c1c3cccnc3cn21`: the growth was 20.6%. Under `CSCCCNC(=O)c1ccc2c(c1)/C(=C/c1[nH]c(C)cc1C)C(=O)N2` stands 11.4%; under `COc1cc(Cl)cc(-c2nn(-c3cccc(NC(=O)Nc4ccc(Cl)c(Cl)c4)c3)cc2-c2ccncc2)c1`, -5.03% (active); under `CC1=C(N2CCOCC2)C(N2CCOCC2)=C(C)C(=O)C1=O`, 104%. To `COc1cc(-c2nc(Nc3nc4ccccc4s3)[nH]c(=O)c2C#N)cc(OC)c1O` belongs 101%. For the molecule `COc1ccc(CN2CCC(N3CCCC3=O)c3cc(Cl)ccc32)cc1` (centres undefined), the growth was 84.4%. To `CC(=O)O[C@]1(C)CC[C@H]2[C@H](CNCCc3ccc(Cl)cc3)C(=O)O[C@@H]2C2=C(C)C(=O)C[C@H]21` belongs 86.9%. Take `COc1ccc(-c2nn(-c3cccc(NC(=O)Nc4cc(C(F)(F)F)cc(C(F)(F)F)c4)c3)cc2-c2ccncc2)cc1Cl`: the growth was -14.7% (active).

For `CN(CCc1ccccn1)c1ccccc1`, the growth is 101%. Under `COc1ccc(N=C2C(=Nc3ccc(OC)cc3)N(c3ccc(N(C)C)cc3)C(=S)N2c2ccc(OC)cc2)cc1` stands 52.5%; under `COc1cc2nc(Nc3cccc(NC(C)=O)c3)nc(N)c2cc1OC`, 60%. Under `C#Cc1ccc(-n2c(/C=C/c3ccc(Cl)c(F)c3)nc3ncccc3c2=O)cc1` stands 2.16% (active). Under `COc1cccc(Cn2c(-c3nonc3N)nc3ccccc32)c1` stands 11%; under `c1ccc([I+]c2ccccc2)cc1`, 69.8%. Take `O=C(c1cccs1)c1ccccc1Cc1ccccc1`: the growth was 87.7%.

Turning to `COc1ccc(-c2ccc(-c3ccc(C(=N)N)cn3)o2)cc1`, the growth was 68.3%. As for `Nc1c(C(=O)Nc2cccc3ccccc23)sc2nc3c(cc12)C(=O)CCC3`, the growth is 22.6%. To `COc1ccc(Nc2ccnc(NCCNc3ccnc4cc(Cl)ccc34)n2)cc1` belongs 30.1%; to `O=C(Nc1ccc(Cl)c([N+](=O)[O-])c1)Nc1nc2ccccc2s1`, 49.9%.

Consider `COc1cc(C(=O)/C=C/c2cc(-c3cc(OC)c(OC)c(OC)c3)n[nH]2)cc(OC)c1OC`, for which the growth was 12.9%. Under `CC(=O)N1C/C(=C/c2ccc(Cl)cc2)C(=O)/C(=C/c2ccc(Cl)cc2)C1` stands -42.4% (active).

For `COc1cc(/C=N/NC(=O)c2ccccc2Nc2cccc(C(F)(F)F)c2)cc(OC)c1OC`, the growth was -35.3% (active). On to `O=C1N=NC2=C1c1c3ccccc3c(O)n1CC2`, for which the growth was 86.2%. Under `CS(=O)(=O)Nc1cccc(-c2cc(-c3ccccc3Cl)c(C#N)c(N)n2)c1` stands 22.3%; under `N#Cc1ncc(-c2ccc(C(F)(F)F)cc2)c(NCc2cc(C(F)(F)F)cc(C(F)(F)F)c2)n1`, 1.54% (active).
